# Assay results published in PubChem BioAssay (NCI).
# Compounds without any hit were thinned out: in the full panel of roughly 83,000, 20% have a hit.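 Testing used 96-well plates and a 48-hour single-concentration exposure. Example: -40 means 40% of the starting cells died.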 Unmarked numbers belong to inactive results. The source made the active and inactive calls. How the source made its calls: active means growth percent below 10; inactive means the rest.
# System: HL-60(TB) leukemia
# Experiment: NCI-60 one-dose screen, 48 h (100 = growth as untreated, 0 = no growth, -100 = all killed)
# Details: 10 µM unless noted
row,SMILES,growth
1,N=C(N)c1ccc(OCCSCCOc2ccc(C(=N)N)cc2)cc1,77.9%
2,CCCCCc1cc[n+](CC(=O)c2ccc(Cl)cc2)cc1,94%
3,CSC(=N\N=C\c1ccc(N(C)C)cc1)/N=C/N(C)C,105%
4,O=c1[nH]c(=S)c2c(n1CCCO)CCC2,95.6%
5,COc1ccc2c(c1)c(C(=O)c1nc(-c3cn(C)c4ccccc34)no1)cn2C,92%
6,O=C1OC(c2ccccc2)C(O)=C1c1ccccc1 (stereo not given),101%
7,Nc1c(-c2nc3ccc(Br)cc3c(=O)[nH]2)nnn1-c1ccccc1,103%
8,COC(=O)c1oc2c(C(=O)/C=C/c3ccc(OC)cc3)c(OCCCN3CCCCC3)ccc2c1C,-54.7% (active)
9,COc1ccc(C2=Nn3c(nnc3-n3nc(C)cc3C)SC2)cc1,-29% (active)
10,COc1ccc(Sc2[nH]c(C=O)c3ccccc23)cc1,14.7%
11,C=CC(CC(c1ccccc1)(c1ccccc1)c1ccccc1)N(CC)CC (stereo not given),71.5%
12,O=C(Nc1ccc(C23CC4CC(CC(c5ccccc5)(C4)C2)C3)cc1)c1cccs1,51%
13,COc1cc2c(cc1OC)C(CC1(O)CCCCC1)N(S(=O)(=O)c1ccc(C)cc1)CC2 (stereo not given),-25% [100 µM] (active)
14,N#Cc1c(NC(=O)c2ccc([N+](=O)[O-])o2)[n+]([O-])c2cc(F)c(F)cc2[n+]1[O-],90.2%
15,CCCCNc1ccc(Nc2ccccc2)cc1,16.5%
16,CCN1CCN(c2ccc(Nc3ncc4ccc5ncn(C(C)C)c5c4n3)nc2)CC1,-36.3% (active)
17,COc1ccc(N2C(=O)/C(=C/C(Cl)=C/c3ccc([N+](=O)[O-])cc3)SC2=S)cc1,-14% (active)
18,CC(C)Cc1ccc(C(C)C(=O)NCc2ccc(Cn3c(=O)sn(-c4ccc(Cl)cc4)c3=O)cc2)cc1 (stereo not given),95.8%
19,OCc1cnccc1NCCCCOc1ccc(Oc2ccccc2)cc1,22.7%
20,COc1cc2c(/C=C3\C(=O)Nc4ccccc43)c(C(=O)O)[nH]c2cc1C,110%

row,SMILES,growth
1,O=C(c1ccccc1)C1OC1C(=O)c1ccccc1 (stereo not given),22.8%
2,CN(C)c1ccc(C2(Cl)c3ccccc3N(C)c3ccccc32)cc1,17.5%
3,CC(C)(C)c1nn(-c2ccccc2)c2c1CC1(CN2Cc2ccc3c(c2)OCO3)C(=O)c2ccccc2C1=O,102%
4,O=C(COc1ccc(-c2nc3cc(Cl)c(Cl)cc3[nH]2)cc1)N=Nc1c(O)[nH]c2ccc(Cl)cc12,55.5%
5,Nc1c(C(=O)Nc2c(Cl)cccc2Cl)sc2nc3c(cc12)C(=O)CCC3,11.5%
6,O=C(O)c1ccc2c(c1Sc1ccccc1)C(=O)c1ccccc1C2=O,95.8%
7,COc1ccc(C)c2sc(N(Cc3cccnc3)C(=O)c3ccc(C#N)cc3)nc12,-6.46% (active)
8,CN(C)CCC(=O)c1c[nH]c2ccccc12,96.5%
9,C=C1CC[C@@H]2[C@](C)(COC(C)=O)[C@H](OC(C)=O)CC[C@@]2(C)[C@@H]1C/C=C1/C(=O)OC[C@H]1OC(C)=O,79.1%
10,CCOC(=O)C/C(=N\Nc1cc(=O)[nH]c2ccc(Br)cc12)C(=O)OCC,-7.84% (active)
11,COc1cc(/C=N/O)nc(-c2ccccn2)c1,-13.5% (active)
12,O=C(/C=C/c1ccccc1Cl)c1ccc(O)cc1,60.2%
13,CC(C)c1ccc(Nc2n[nH]c(=S)s2)cc1,97.7%
14,COc1ccc(/C=C/C(=O)c2cc3c(N)c(C(=O)Nc4ccccc4C)sc3nc2C)cc1,10.7%
15,CC1=NOC(=O)/C1=C\c1ccc(O)cc1,105%
16,Oc1cc(/C=C/c2nc(N3CCOCC3)c3cc(Cl)c(Cl)cc3n2)cc(O)c1O,99.4%
17,O=C1/C(=C\c2cccnc2)SC(=S)N1CCc1ccc(O)cc1,18%
18,Cc1ccc2nc(-c3ccc(C(=O)NNC(=S)Nc4ccccc4)cc3)[nH]c2c1,98%
19,O=C(O)c1ccccc1Oc1cc(-c2ccco2)nc(OCCBr)n1,100%
20,COc1ccc(-c2nc(N=Nc3c(O)[nH]c4ccccc34)nc(N3CCOCC3)c2C#N)cc1,90.5%
